Reference: PubChem BioAssay AID602393 (Broad Institute, 2012)
The campaign covered roughly 350,000 compounds. About 7,000 (2%) were called active. The sample holds actives, similar compounds and a random draw of the others, so the mix is not that of the screen. Cut-off read from the data, not from the text of the source: active = activation above about 40%; inconclusive = no clear call, values can overlap the other calls; inactive = below that.

Assay: Bmi1 luciferase reporter increase in mESCs, primary screen, esBAF inhibitor project, mouse ES cells, Bmi1 luciferase knock-in, single point (AID 602393);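 note: 0% = median of the plate's neutral control wells and 100% = double that signal; a rise in the Bmi1 reporter signal indicates esBAF inhibition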
Conditions: 24 h, at 12.5 µM, active compounds read high, 100% = twice the neutral-well signal

Reporter increase, active:
CCc1c(C)c2ccc(OC3CCCCC3=O)cc2oc1=O (stereo not drawn) 65.6%
CSc1ccccc1-c1nnc(-c2ccc(Cl)cc2)o1 67.2%
COc1ccccc1/C=N/Nc1nc(C)c(C(C)=O)s1 43.3%
Cn1c(SCc2nc3ccccc3s2)nnc1-c1ccc2c(c1)OCO2 66.4%
O=C(N/N=C/c1c[nH]c2ccccc12)c1ccccc1O 51.9%
CCc1cc2c(=O)c(-c3ccon3)c(N)oc2cc1OC 50.4%
Cc1ccc(-c2nc3ccc(Br)cn3c2Cc2ccccc2C(F)(F)F)cc1 58.8%
O=C(c1ccco1)N1CCN(C(=O)c2cc(-c3ccccc3F)no2)CC1 66.3%
Oc1cccc(CCc2ccccn2)c1 45.8%
CSc1ccccc1NC(=O)c1cc(C2CC2)on1 53.9%
O=C(Nc1ccc(Oc2ccccc2)cc1)c1ccco1 45.8%
O=C(c1ccco1)N1CCN(c2cccc(Cl)c2)CC1 45.4%
CCCCOC(=O)c1[nH]c(C)c(C(=O)OC)c1C 78.5%
COc1ccc(C2CC(c3ccc([N+](=O)[O-])cc3)=NN2C(C)=O)cc1 (stereo not drawn) 71.3%
O=C(COC(=O)C1CCCO1)Nc1nc(-c2ccc(F)cc2)cs1 (stereo not drawn) 49.2%
COc1ccccc1CSc1nc2ccccc2[nH]1 69.6%

Reporter increase, inactive:
Cc1cccnc1CC(C)NC(=O)c1cc(COc2cncc(Cl)c2)on1 (stereo not drawn) 9.52%
Cc1ccc(OCC(=O)Nc2ccc(N3CCN(C(=O)c4ccco4)CC3)cc2)c(C)c1 0.555%
CC1CCN(C2=NC(=O)/C(=C/c3ccc(O)cc3)S2)CC1 24.8%
CCC1([N+](=O)[O-])COC(c2ccc(C)cc2)OC1 (stereo not drawn) -1.7%
COCC#Cc1ccc2c(c1)O[C@H](CN(C)C(=O)C1CCOCC1)[C@@H](C)CN([C@@H](C)CO)S2(=O)=O 5.12%
O=C(Cc1cccs1)N1CCCC(c2nc(-c3ccc(S(=O)(=O)N4CCCC4)cc3)no2)C1 (stereo not drawn) -3.86%
O=C(Cc1ccc(Cl)cc1)NC(=S)Nc1ccccc1O 2.82%
O=C(NCC[C@@H]1CC[C@H](NS(=O)(=O)c2cccc(F)c2)[C@H](CO)O1)c1cnccn1 -3.13%
Cc1ccc(S(=O)(=O)NCC[C@@H]2CC[C@H](NC(=O)c3ccccn3)[C@H](CO)O2)cc1 1.61%
COc1ccccc1NC(=O)C1CCCN(c2cc(C)nc3ncnn23)C1 (stereo not drawn) -8.67%
CC(C)N(C(=O)[C@H]1C[C@H](CC(=O)NCCC2=CCCCC2)C(=O)N2CCc3c([nH]c4cc(CCC(=O)N(C)C)ccc34)[C@]12C)C(C)C 5.79%
O=C(c1ccncc1)N1C[C@H]2[C@@H](c3ccccc31)[C@H](CO)N2Cc1ccc(F)cc1 -3.53%
O=C(NNC(=O)c1ccco1)Nc1ccccc1 0.317%
COc1ccc(NC(=O)N[C@H]2CC[C@@H](CCNS(=O)(=O)c3cccc(Cl)c3)O[C@H]2CO)cc1 1.55%
CN1CCN(C(=O)C[C@H]2C[C@H]3c4cc(NC(=O)Nc5ccccc5F)ccc4O[C@H]3[C@H](CO)O2)CC1 2.41%
COc1cc(C(O)c2nc(-c3cccc(C(=O)O)c3)cs2)ccc1F (stereo not drawn) 4.68%
O=C(C[C@@H]1CC[C@@H]2[C@H](COC[C@H](O)CN2C(=O)Cc2ccccc2)O1)NC1CCC1 -8.39%
CN1CCN(C(=O)C[C@@H]2CC[C@@H]3[C@H](COC[C@H](O)CN3CC3CCOCC3)O2)CC1 3.66%
Cc1cccc(NC(=O)COc2ccc(Br)cc2C)n1 35.7%
COc1cccc(OC)c1OCCN1CCN(C(=O)c2ccco2)CC1 -3.54%
C[C@@H]1CN([C@@H](C)CO)C(=O)c2cc(NC(=O)c3ccncc3)ccc2O[C@@H]1CN(C)S(C)(=O)=O 0.579%
C[C@H](CO)N1C[C@H](C)[C@@H](CN(C)S(=O)(=O)c2ccc(F)cc2)Oc2ccc(NC(=O)CCCCCC(=O)Nc3ccccc3N)cc2CC1=O 1.27%
CO[C@H]1CN(C)C(=O)c2ccc(NC(=O)c3cc(C)on3)cc2OC[C@H](C)N(C)C[C@H]1C -3.45%
Cc1nc2ccc(NC(=O)c3cccc(S(=O)(=O)N4CCOCC4)c3)cc2s1 7.36%
O=C(C[C@@H]1CC[C@H](NC(=O)Nc2cc(F)ccc2F)[C@H](CO)O1)NCc1ccncn1 4.9%
CO[C@@H]1CN(C)C(=O)c2cc(NC(=O)Nc3ccc(F)cc3)ccc2OC[C@@H](C)NC[C@@H]1C -1.25%
CCOC(=O)C1=C(c2ccccc2)O/C(=C(/C(=O)OC)C(F)(F)F)S1 -7.41%
O=C(Cn1nnc(-c2ccccc2)n1)NC(=O)NC1CCCC1 -2.48%
O=C(Cc1ccccc1)Nc1ccc(C(=O)Nc2ccccc2C(=O)O)cc1 -1.37%
COc1ccccc1/C=C/C(=O)NC1CC2CCC1C2 (stereo not drawn) 28.1%
COC(=O)CNC(=O)c1ccccc1[N+](=O)[O-] -1.18%
COc1ccc(Cl)cc1NC(=O)CN(C)CC(=O)Nc1ccc2c(c1)OCO2 0.413%
Cc1noc(C)c1S(=O)(=O)N(C)C[C@H]1Oc2ccc(NC(=O)Cc3ccccc3)cc2CC(=O)N([C@@H](C)CO)C[C@H]1C 6.49%
CCCNC(=O)C[C@H]1CC[C@H]2[C@@H](COc3ccc(NC(=O)Nc4c(C)noc4C)cc3C(=O)N2C)O1 -1.98%
Nc1nnnn1/N=C/c1cccs1 2.23%
COCC1CCCN(C(=O)c2ccc3oc(C(C)C)nc3c2)C1 (stereo not drawn) 21.9%
C(=N\Nc1ccc2ccccc2n1)/c1ccc2c(c1)OCO2 -72.8%
Cc1nc(N)sc1-c1ccccc1 0.609%
COc1ccc(Nc2cc(=O)oc3ccccc23)cc1 3.87%
O=c1cc(CCl)nc2scc(-c3ccccc3)n12 -3.84%
O=C(Nc1ccccc1)Nc1ccc2c(c1)[C@@H]1C[C@@H](CC(=O)N3CCCCC3)O[C@H](CO)[C@@H]1O2 -0.639%
O=C(Cc1cccs1)Nc1ccc([N+](=O)[O-])cc1 1.47%
O=C(C[C@@H]1CC[C@@H](NC(=O)C2CCOCC2)[C@H](CO)O1)Nc1ccc(-c2ccccc2)cc1 8.43%
Cc1ccc(S(=O)(=O)NCC[C@@H]2CC[C@@H](NC(=O)CCN3CCCCC3)[C@@H](CO)O2)cc1 -6.37%
O=C(O)c1cc([N+](=O)[O-])c(Nc2cccc3ccccc23)c([N+](=O)[O-])c1 15.6%
C[C@@H]1CN([C@@H](C)CO)C(=O)c2cccc(NC(=O)Nc3ccc(C(F)(F)F)cc3)c2O[C@@H]1CN(C)S(=O)(=O)c1cccs1 0.762%
COc1cccc(CNC(=O)[C@@H]2[C@@H](CO)[C@@H]3Cn4c(ccc(-c5cccnc5)c4=O)[C@@H]3N2C)c1 0.488%
COc1cccc(-c2cnc3c(NC(C)=O)cc(-c4cccc(NC(C)=O)c4)cn23)c1 6.31%
Cc1ccc(NC(=O)c2ccn(C(=O)Nc3ccccc3)n2)c(C)c1 33.7%
O=C(Nc1cccc(F)c1)NC1CCCc2ccccc21 (stereo not drawn) -6.65%
C[C@@H]1CN([C@@H](C)CO)C(=O)c2cc(NC(=O)C3CCCCC3)ccc2O[C@@H](C)CCCCO[C@H]1CN(C)C(=O)Nc1ccc2c(c1)OCO2 7.74%
CCc1ccc(NC(=O)C(=O)NNC(=O)c2cccs2)cc1 12.8%
O=C(Nc1ccc2c(c1)OCCO2)C(C1CC1)N1CCC(Cc2ccccc2)CC1 (stereo not drawn) -12.5%
CC(=O)N1[C@H](CO)[C@H](c2ccc(-c3ccccc3)cc2)[C@H]1CNC(=O)C1CC1 2.48%
Cc1csc(NC(=O)CN2CCCCCC2)n1 -1.61%
CCN1CCN(C(=O)CSc2ccc(C)cc2)CC1 31%
Cn1cnc(S(=O)(=O)N2C[C@H](O)COC[C@@H]3O[C@H](CC(=O)NC4Cc5ccccc5C4)CC[C@H]32)c1 1.23%
O=C(NCCc1ccc2c(c1)OCCO2)c1cc2ccccc2o1 24.4%
Cc1noc(C)c1CCC(=O)O -5.69%
C/C(=N\Nc1nc2ccccc2[nH]1)c1cccs1 67.6%
CCC(=O)N1C[C@H](C)[C@H](OC)CN(C)C(=O)c2ccc(NC(=O)c3cnccn3)cc2OC[C@@H]1C -10.3%
COc1cccc(NC(=O)N[C@@H]2C=C[C@H](CC(=O)NCc3ccccn3)O[C@H]2CO)c1 -1.55%
C[C@@H]1CN([C@H](C)CO)C(=O)Cc2cc(NC(=O)CCCN(C)C)ccc2O[C@H]1CN(C)CC1CCCCC1 -2.32%
Cc1ccc(NC(=O)CCCNC(=O)c2ccc(Cl)cc2)cc1S(=O)(=O)N1CCCCC1 -3.1%
CCN1[C@@H]2Cn3c(ccc(-c4cccnc4)c3=O)[C@H]1[C@@H](C(=O)NC1CCCCC1)[C@@H]2CO -4.32%
O=C(O)C[C@@H]1C[C@@H]2c3cc(NC(=O)Nc4ccccc4)ccc3O[C@@H]2[C@H](CO)O1 2.21%
CCC(=O)N1CCCCN2[C@H](C1)[C@@H](c1ccc(C#CCOC)cc1)[C@@H]2CO 3.27%
